Bioassay records deposited in PubChem BioAssay by Sanford-Burnham Center for Chemical Genomics.
Rows were chosen to be rich in hits. Some 28% of all compounds tested hit in one or more screens of this group.
CYP2C19 inh = blockers of cytochrome P450 2C19 activity – biochemical, luminescence, ADME assay, primary screen. P33261. CYP2C19 Supersomes, luciferin-H EGE luminescence, 30 min. inhibition, % at 5 µM. 96,000 compounds, 21% hits. AID 778, 2007;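 active = CYP2C19 inhibition above a set limit at 5 µM in the primary screen, cut at about 50% in these data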;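 note: plate controls were negative control wells for no effect and 2.5 mM tranylcypromine positive control for full effect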
CYP2C19 activ = human CYP2C19 activators, primary screen, biochemical, luminescence | Cytochrome P450 2C19 (Homo sapiens), P33261 | recombinant CYP2C19, luciferin-H EGE luminescence; active compounds read high; 0 = fully inhibited enzyme, 1 = untreated enzyme | activation factor at 5 µM | 96,000 tested, under 10 active | AID 1025, 2008;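 active = activation factor of at least 2 at 5 µM in the primary screen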;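 note: 0 = wells with 2.5 mM tranylcypromine and 1 = vehicle-only wells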
CD11b adhes inh = inhibitors of CD11b/CD18 adhesion to fibrinogen, primary screen, K562 cells, luminescence; Integrin beta-2 (Homo sapiens) + Integrin alpha-M (Homo sapiens), P05107+P11215; ATPlite luminescence; Mn2+ added to activate the integrin; 93,000 compounds, 0.54% hits; inhibition, % at 10 µM;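 active = primary inhibition of 50% or more at 10 µM, then 40% or more on retest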
Target sequence (P05107 whole entry, looked up, other chains not shown): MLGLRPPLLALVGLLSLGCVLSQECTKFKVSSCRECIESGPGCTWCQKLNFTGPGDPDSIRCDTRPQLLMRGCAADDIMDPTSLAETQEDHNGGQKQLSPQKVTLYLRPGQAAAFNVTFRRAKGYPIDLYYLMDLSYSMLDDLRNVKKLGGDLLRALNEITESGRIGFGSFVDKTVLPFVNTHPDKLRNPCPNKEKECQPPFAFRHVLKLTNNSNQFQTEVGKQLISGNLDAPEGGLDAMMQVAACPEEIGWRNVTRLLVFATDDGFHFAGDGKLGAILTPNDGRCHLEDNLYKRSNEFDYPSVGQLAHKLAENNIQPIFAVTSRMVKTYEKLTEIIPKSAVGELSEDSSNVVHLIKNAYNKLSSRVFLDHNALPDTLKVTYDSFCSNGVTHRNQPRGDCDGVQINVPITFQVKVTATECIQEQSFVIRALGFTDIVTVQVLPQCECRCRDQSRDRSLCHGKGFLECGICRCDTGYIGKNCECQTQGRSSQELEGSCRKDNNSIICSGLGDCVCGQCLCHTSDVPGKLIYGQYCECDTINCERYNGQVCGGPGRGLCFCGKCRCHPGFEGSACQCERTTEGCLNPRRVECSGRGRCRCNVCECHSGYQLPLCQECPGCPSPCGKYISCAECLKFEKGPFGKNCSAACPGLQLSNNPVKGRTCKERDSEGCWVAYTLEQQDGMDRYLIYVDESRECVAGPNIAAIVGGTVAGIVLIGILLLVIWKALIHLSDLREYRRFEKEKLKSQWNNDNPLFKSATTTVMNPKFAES
Mac1 fbg enh = enhancers of CD11b/CD18 adhesion to fibrinogen, primary screen, K562 cells, luminescence. ATPlite luminescence. activation, % at 10 µM. 93,000 compounds, 0.07% hits;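 active = 10 µM primary screen giving 50% or more activity, confirmed by 40% or more on retest at that dose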
CYP2C9 inhib = blockers of cytochrome P450 2C9 activity – biochemical, luminescence, ADME assay, primary screen; inhibition, % at 5 µM; AID 777, 2007; P11712; 96,000 compounds, 20% hits; CYP2C9 Supersomes, luciferin-H conversion;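 active = blocking of liver enzyme CYP2C9 beyond about 50% at 5 µM, limit read from the data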
CYP2C9 act = human CYP2C9 activators, primary screen, biochemical, luminescence; recombinant CYP2C9, luciferin-H conversion; active compounds read high; factor 1 = untreated enzyme, 0 = blocked; activation factor at 5 µM; 96,000 compounds, 1.4% hits; AID 1024, 2008; Cytochrome P450 2C9 (Homo sapiens), P11712;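 active = activation factor of 2 or more for CYP2C9 at a 5 µM dose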;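 note: 0 = sulfaphenazole-blocked wells and 1 = vehicle-only wells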
* marks the source's active call; other numbers are inactive results; x = not tested or not shown.

SMILES	CYP2C19 inh	CYP2C19 activ	CD11b adhes inh	Mac1 fbg enh	CYP2C9 inhib	CYP2C9 act
CC1(C)CC(=O)C([N+](=O)[O-])=C(NCCCO)C1	x	x	2	1	x	x
CCOc1ccccc1NC(=O)CSc1nnc(-c2ccco2)n1Cc1ccco1	86*	0.1	-5	5	58*	0.4
CCCn1c(SCc2ccon2)nc2ccccc2c1=O	85*	0.1	-48	-1	83*	0.2
COC(=O)CCSCc1cn2cc(Cl)ccc2n1	31	0.7	-27	2	-1	1
COCCn1c(SCC(=O)Nc2ccc(S(N)(=O)=O)cc2)nc2ccccc21	-22	1.2	0	-3	68*	0.3
Cc1cc(C)n2nc(SCC(=O)N(C)Cc3ccccc3)nc2n1	-6	1.1	-51	6	-22	1.2
O=C(c1ccc(-c2cc3ccccc3oc2=O)cc1)N1CCN(c2ccc(Cl)cc2[N+](=O)[O-])CC1	x	x	-7	30	x	x
CC(C)n1nc(C(=O)NCCc2ccc(S(N)(=O)=O)cc2)c2ccccc2c1=O	9	0.9	-3	0	63*	0.4
CCOC(=O)C1CCN(Cc2ccc(O)c3ncccc23)CC1	5	1	-3	3	6	0.9
CCCn1c(SCC(=O)N2CCCc3ccccc32)nnc1-c1ccco1	52*	0.5	-16	0	0	1
Cc1csc(NC(=O)C2CCN(C(=O)CSc3nnc(C)n3Cc3ccccc3)CC2)n1	36	0.6	-14	3	43	0.6
Cc1cc([N+](=O)[O-])c(C(C)(C)C)cc1N	89*	0.1	5	-5	0	1
O=c1cc(/C=C/c2ccccc2)oc2ccccc12	62*	0.4	-23	-2	79*	0.2
CS(=O)(=O)Nc1ccccc1C(=O)Nc1ccc2c(c1)OCCO2	11	0.9	-5	8	73*	0.3
C/C(=N\NC(=O)c1ccccc1O)c1c(O)cc(C)oc1=O	39	0.6	x	x	62*	0.4
Cc1nnc(-c2cnn(-c3ccccc3)c2N)n1Cc1ccccc1	-1	1	x	x	-10	1.1
CCOC(=O)c1ccc(S(=O)(=O)Nc2ccc3cn[nH]c3c2)cc1	16	0.8	x	x	94*	0.1
CCN(C1CCCCC1)S(=O)(=O)c1ccc(S(=O)(=O)NCCc2ccncc2)cc1	96*	0	-8	-2	100*	0
COc1ccc(OC)c(NC(=O)C2=C(C)Nc3ncnn3C2c2cccs2)c1 (centres undefined)	14	0.9	-4	4	-1	1
Cc1ccc(-c2ccc(=O)n(CC(=O)N3CCN(c4cccc(C)c4)C(C)C3)n2)cc1 (centres undefined)	27	0.7	x	x	19	0.8
CCOC(=O)c1cnc(SC)nc1Sc1ccccc1	3	1	-2	4	60*	0.4
O=C(CSc1ncn(-c2ccccc2)n1)N1CCc2ccccc21	27	0.7	-20	5	7	0.9
COc1ccc(Cn2nnnc2C(CC(C)C)N2CCN(c3ccccc3)CC2)cc1 (centres undefined)	74*	0.3	2	0	65*	0.4
CN(C)S(=O)(=O)N1CCN(c2ccccc2)CC1	86*	0.1	-39	-1	50	0.5
CCOc1ccc(N(CC(=O)Nc2cccc(OC)c2)S(=O)(=O)c2c(C)noc2C)cc1	93*	0.1	-6	6	92*	0.1
SMILES	CYP2C19 inh	CYP2C19 activ	CD11b adhes inh	Mac1 fbg enh	CYP2C9 inhib	CYP2C9 act
CN(C)c1nc(SCCOC(=O)c2ccccc2)nc(N(C)C)n1	99*	0	57	4	62*	0.4
CCCCCCn1c(-c2ccco2)nc2oc3cc(OC)ccc3c(=O)c2c1=O	93*	0.1	-13	-4	90*	0.1
Cc1c(Br)c([N+](=O)[O-])nn1CC(=O)N1CCCc2ccccc21	13	0.9	4	0	38	0.6
O=C(O)/C=C/c1cn(-c2ncc(C(F)(F)F)cc2Cl)c2ccccc12	-2	1	x	x	-3	1
O=C(NCCc1ccccc1)C1CCN(S(=O)(=O)c2cccc3nsnc23)CC1	21	0.8	-21	6	-104	2*
OCCNc1nc2ccccc2n1-c1ccccc1	39	0.6	10	-3	15	0.8
CC(C)(Oc1ccc(Cl)cc1)C(=O)Nc1ccc2oc(-c3ccncc3)nc2c1	-10	1.1	-5	0	13	0.9
Cc1ccc(C)c(CS(=O)(=O)c2cn(CC(=O)N3CCCCC3)c3ccccc23)c1	x	x	16	4	x	x
COc1ccc(C(O)c2nc3ccccc3s2)cc1 (centres undefined)	62*	0.4	-2	0	39	0.6
Cn1c(C(=O)NCC2CCCO2)cc2oc3ccccc3c21 (centres undefined)	72*	0.3	2	-7	81*	0.2
O=C(O)CCC(=O)Nc1ccc2c(c1)oc1ccccc12	-8	1.1	-17	-4	-5	1
c1cnc(N2CCN(Cc3c[nH]c4ccccc34)CC2)nc1	46	0.5	-7	-1	35	0.7
COc1ccc(N(CC(=O)Nc2ccc3c(c2)OCCO3)S(C)(=O)=O)c(OC)c1	26	0.7	-19	1	84*	0.2
CCCc1cc(Nc2c(C)n(C)n(-c3ccccc3)c2=O)n2c(nc3ccccc32)c1C#N	6	0.9	x	x	62*	0.4
N#Cc1ccc(CSc2nnc(-c3ccccc3)n2Cc2ccco2)cc1	12	0.9	13	7	42	0.6
CCOC(=O)C1=C(C)NC(C)=C(C(=O)OCC)C1	28	0.7	-4	-2	11	0.9
Cc1nn(C(=O)CN2C(=O)c3ccccc3C2=O)c(C)c1Br	-2	1	x	x	-1	1
Cc1nc(NCc2ccco2)c2oc3ccccc3c2n1	77*	0.2	-30	3	63*	0.4
COc1ccc(NC(=S)NNC(=O)c2ccccc2OC(F)F)cc1	31	0.7	6	-1	54*	0.5
Cn1cnnc1SCc1ccc(F)c2ccccc12	56*	0.4	-17	-1	-13	1.1
CCC(C)NS(=O)(=O)c1ccc(NS(=O)(=O)c2ccc(F)cc2)cc1 (centres undefined)	74*	0.3	-2	-2	98*	0
